The record followed here is PubChem BioAssay AID1210 (NMMLSC, 2008).

One may read the inhibition as the relative decrease from the control value, in per cent.

SMILES strings stand for the structures. Active and inactive are the calls of the source.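 Rule for the calls: active = blocks over 70% of labeled estradiol binding at 10 µM, or over a set limit at 100 nM; inactive = the rest.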

The target of this assay is Estrogen receptor beta (Homo sapiens) (UniProt Q92731). As to the kind of experiment: displacement of fluorescent estrogen from ERbeta – cell-based, Cos7 ERbeta-GFP, flow cytometry, primary screen (AID 1210).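 Note: 0% = DMSO vehicle wells and 100% = complete loss of labeled estradiol signal.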 The following applies: fluorescent estrogen binding, at 10 µM, active compounds read high.
Estrogen receptor beta (Homo sapiens), sequence (Q92731 whole entry, looked up): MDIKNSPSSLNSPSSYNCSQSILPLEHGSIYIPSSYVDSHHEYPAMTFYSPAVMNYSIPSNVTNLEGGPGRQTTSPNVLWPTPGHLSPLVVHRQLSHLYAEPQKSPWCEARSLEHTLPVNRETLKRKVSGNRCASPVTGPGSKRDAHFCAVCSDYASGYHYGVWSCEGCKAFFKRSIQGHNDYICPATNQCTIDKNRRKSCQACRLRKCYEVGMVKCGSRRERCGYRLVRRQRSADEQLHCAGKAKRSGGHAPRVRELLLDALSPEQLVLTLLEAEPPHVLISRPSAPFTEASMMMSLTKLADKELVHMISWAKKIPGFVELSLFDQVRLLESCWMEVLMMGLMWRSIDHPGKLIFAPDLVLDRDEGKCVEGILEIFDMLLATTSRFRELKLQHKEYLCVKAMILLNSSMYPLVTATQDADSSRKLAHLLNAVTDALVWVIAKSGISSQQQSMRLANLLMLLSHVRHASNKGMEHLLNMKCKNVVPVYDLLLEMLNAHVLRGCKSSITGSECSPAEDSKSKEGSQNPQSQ
Turning to `N#Cc1c2c(c(=O)n3c1[nH]c1ccccc13)CCCC2`, the inhibition was 13% (inactive).

In the case of `CC(=O)Nc1ccc2[nH]c(C)cc(=O)c2c1`, the inhibition was 64% (inactive).

With `O=C(Cc1ccc(S(=O)(=O)N2CCOCC2)s1)Nc1nc2c(s1)CCCC2`, the inhibition was 18% (inactive).

On to `c1coc(C2Nc3ccccc3C3OCCC23)c1` (stereo not drawn), for which the inhibition is 0% (inactive).

For `Cc1ccc2c(c1C)NC(C(=O)O)C1CC=CC21` (stereo not drawn), the inhibition is 3% (inactive).

As to `Cn1c(SCc2cc(=O)n3cc(Br)ccc3n2)nnc1C1COc2ccccc2O1` (stereo not drawn), the inhibition was 16% (inactive).

For the compound `CCNC(=O)N1c2ccc(OCC)cc2C(C)=CC1(C)C`, the inhibition is 15% (inactive).

On to `CC(=O)OC1CC2(C)C(=O)CCC2C2CCc3cc(O)ccc3C12` (stereo not drawn), for which the inhibition was 95% (active).

For `O=c1oc2c(O)c(O)cc3c(=O)oc4c(O)c(O)cc1c4c23`, the inhibition is 13% (inactive).

In the case of `CCCCc1cc(=O)oc2c(C)c(O)ccc12`, the inhibition was 7% (inactive).

With `CCOC(=O)c1ccc2c(c1)C1C=CCC1C(c1cccc([N+](=O)[O-])c1)N2` (stereo not drawn), the inhibition was 6% (inactive).

`O=c1oc2cc(O)ccc2c2c1CCCC2`: the inhibition was 12% (inactive).

Turning to `CC1(C)Cc2[nH]c(=O)c(C(=O)O)cc2CO1`, the inhibition was 43% (inactive).

As to `CCCc1cc(=O)oc2c(C)c(OC3CCCCC3=O)ccc12` (stereo not drawn), the inhibition is 19% (inactive).

Take `CC(Nc1ccc(N2CCNCC2)cc1[N+](=O)[O-])C12CC3CC(CC(C3)C1)C2` (stereo not drawn): the inhibition is 15% (inactive).

On to `CCCOc1cc(OCCC)c2c3c(c(=O)oc2c1)CCCC3`, for which the inhibition is 20% (inactive).

Consider `O=C(O)C1Nc2c(C(=O)N3CCOCC3)cccc2C2C=CCC12` (stereo not drawn), for which the inhibition is 45% (inactive).

For the compound `CCOc1ccc(NS(=O)(=O)c2ccc3c(c2)[C@H]2C=CC[C@H]2[C@@H](c2ccc(C(=O)O)cc2)N3)cc1`, the inhibition was 52% (inactive).

For `CCOC(=O)Cc1cc(-c2ccc(O)cc2)nc2ccc3ccccc3c12`, the inhibition is 69% (inactive).

As for `COc1ccc(N2C(=O)c3ccccc3NC2c2ccc(OC)c(CSc3ccccn3)c2)cc1` (stereo not drawn), the inhibition is 36% (inactive).

Turning to `CC1(C)Cc2[nH]c3ccccc3c2C(C)(C)N1`, the inhibition is 16% (inactive).

`CCCNC(=O)c1ccc2c(c1)C1C3CCC(C3)C1C(c1ccccc1)N2` (stereo not drawn): the inhibition was 54% (inactive).

For the compound `CCOc1cc2c(c([N+](=O)[O-])c1)NC(c1ccc(Cl)cc1)C1CC=CC21` (stereo not drawn), the inhibition is 16% (inactive).

As to `O=c1oc2cc(O)c(Cl)cc2c2c1CCCC2`, the inhibition is 8% (inactive).

On to `CC(=O)c1ccc(N2Cc3ccccc3C2)cc1`, for which the inhibition was 19% (inactive).

Take `Nc1nc(-c2ccc3c(c2)NC(=O)CO3)cs1`: the inhibition was 70% (inactive).

Consider `COc1cc(-c2nc3ccc4ccccc4c3c3c2CCC3)cc(OC)c1O`, for which the inhibition is 64% (inactive).

For the compound `COc1nnc(-c2ccc(C(=O)N3C[C@@H]4C[C@H](C3)c3cccc(=O)n3C4)cc2)c2ccccc12`, the inhibition was 34% (inactive).

Take `Cc1noc(C)c1CSCC(=O)OCC(=O)Nc1sccc1C#N`: the inhibition was 5% (inactive).

As to `COc1ccc(NS(=O)(=O)c2ccc3c(c2)[C@H]2C=CC[C@H]2[C@@H](c2ccc(C(=O)O)cc2)N3)cc1`, the inhibition was 88% (active).

Consider `COc1ccc(Oc2ccc3c(c2)c2c4n3CCNC4CCC2)cc1` (stereo not drawn), for which the inhibition is 7% (inactive).

For the compound `CC(C)C1Nc2ccc(C(=O)O)cc2C2C=CCC21` (stereo not drawn), the inhibition was 35% (inactive).

In the case of `CCCCOC(=O)c1c(C)oc2ccc(NS(=O)(=O)c3ccc4c5c(cccc35)C(=O)N4)cc12`, the inhibition was 43% (inactive).

For the compound `CCOC(=O)c1c(N)sc2c1CC(C)(C)NC2(C)C`, the inhibition was 22% (inactive).

Take `O=C(Nc1ccc(O)cc1)C1CC=CCC1` (stereo not drawn): the inhibition is 29% (inactive).

In the case of `O=C(O)c1ccc2c(c1)C1C=CCC1C(c1cccc([N+](=O)[O-])c1)N2` (stereo not drawn), the inhibition was 33% (inactive).

In the case of `CCCCc1cc2c(=O)c(-c3ccccn3)coc2cc1O`, the inhibition is 18% (inactive).

On to `CCOC(=O)Cc1csc(NC(=O)Cc2cccs2)n1`, for which the inhibition is 25% (inactive).
